From the antibiotic and cytotoxicity screens of Wong et al. (2023)
The whole screen tested about 39,000 compounds, of which about 1,500 (3.8%) were called active. The entries come from a sample that favours actives as a whole.

Test system: HSkMC (human skeletal muscle cells)
Assay: cytotoxicity call (relative viability < 0.9)
Details: 10 µM

Question: How did the cytotoxicity call turn out when `C[C@H]1CN([C@@H](C)CO)C(=O)c2cc(NS(=O)(=O)c3ccccc3)ccc2O[C@H]1CN(C)CC1CC1` was run?
Answer: inactive

Question: For `C[C@@H]1CN([C@H](C)CO)C(=O)c2cc(NC(=O)Nc3ccc4c(c3)OCO4)ccc2O[C@@H](C)CCCCO[C@@H]1CN(C)Cc1ccc(C(F)(F)F)cc1`, which cytotoxicity call is on record?
Answer: inactive

Question: With `COc1ccc(S(=O)(=O)Nc2ccc3c(c2)C(=O)N([C@@H](C)CO)C[C@@H](C)[C@H](CN(C)Cc2ccc(C(F)(F)F)cc2)OCCCC[C@@H](C)O3)cc1` as the molecule, how does the cytotoxicity call read?
Answer: active

Question: `C[C@@H]1CN([C@@H](C)CO)C(=O)c2cc(NC(=O)Nc3ccccc3)ccc2O[C@@H]1CN(C)C(=O)Nc1cccc2ccccc12` was tested. Which cytotoxicity call did it give?
Answer: active

Question: How did the cytotoxicity call turn out when `O=C(C[C@@H]1C[C@@H]2c3cc(NC(=O)NC4CCCC4)ccc3O[C@@H]2[C@@H](CO)O1)NCc1ccc(-c2ccccc2)cc1` was run?
Answer: inactive

Question: For `CC(=N)NCc1cccc(CN)c1`, which cytotoxicity call is on record?
Answer: inactive

Question: Which cytotoxicity call does the source give for `C[C@@H]1CCCCO[C@@H](CN(C)C(=O)C2CCCCC2)[C@@H](C)CN([C@@H](C)CO)C(=O)c2cc(NC(=O)Nc3ccc4c(c3)OCO4)ccc2O1` here?
Answer: inactive

Question: For `O=C(O[C@@H]1O[C@@H]2COC(=O)c3cc(Oc4c(C(=O)O)cc(O)c(O)c4O)c(O)c(O)c3-c3c(cc(O)c(O)c3O)C(=O)O[C@H]2[C@H](OC(=O)c2cc(O)c(O)c(O)c2)[C@H]1OC(=O)c1cc(O)c(O)c(O)c1)c1cc(O)c(O)c(O)c1`, which cytotoxicity call is on record?
Answer: inactive

Question: For `O=C(C[C@@H]1CC[C@H]2[C@@H](COC[C@H](O)CN2C(=O)c2cccnc2)O1)NCc1ccc(-c2ccccc2)cc1`, which cytotoxicity call is on record?
Answer: inactive

Question: For `C[C@@H]1CCCCO[C@@H](CN(C)Cc2ccc3c(c2)OCO3)[C@@H](C)CN([C@H](C)CO)C(=O)c2cc(NS(=O)(=O)c3ccccc3)ccc2O1`, which cytotoxicity call is on record?
Answer: inactive

Question: How did the cytotoxicity call turn out when `Nc1nc(=O)c2nc(C(=O)O)cnc2[nH]1` was run?
Answer: inactive

Question: For `C[C@@H]1CN([C@H](C)CO)C(=O)c2cc(NC(=O)Nc3ccc4c(c3)OCO4)ccc2O[C@@H](C)CCCCO[C@@H]1CN(C)Cc1ccc2c(c1)OCO2`, which cytotoxicity call is on record?
Answer: inactive

Question: For `C[C@@H]1CCCCO[C@@H](CN(C)Cc2ccc(Cl)c(Cl)c2)[C@H](C)CN([C@@H](C)CO)C(=O)c2cc(NS(=O)(=O)c3ccc(F)cc3)ccc2O1`, which cytotoxicity call is on record?
Answer: active

Question: Which cytotoxicity call does the source give for `O=C1CN(S(=O)(=O)Cc2ccccc2)C[C@H]2[C@H](c3ccc(C#Cc4ccc(F)cc4)cc3)[C@@H](CO)N12` here?
Answer: active

Question: With `C[C@@H]1CN([C@@H](C)CO)C(=O)CCCn2cc(nn2)CO[C@@H]1CN(C)S(=O)(=O)c1ccc2c(c1)OCCCO2` as the molecule, how does the cytotoxicity call read?
Answer: inactive

Question: Which cytotoxicity call does the source give for `C[C@@H]1CN([C@H](C)CO)C(=O)Cc2cc(NC(=O)Nc3ccccc3)ccc2O[C@H]1CN(C)Cc1ccc(-c2ccccc2)cc1` here?
Answer: inactive

Question: With `Cc1noc(C)c1S(=O)(=O)Nc1ccc2c(c1)C(=O)N([C@@H](C)CO)C[C@@H](C)[C@@H](CN(C)S(=O)(=O)c1cn(C)cn1)O2` as the molecule, how does the cytotoxicity call read?
Answer: inactive

Question: `C[C@@H]1CN([C@H](C)CO)C(=O)c2cc(NC(=O)Nc3ccc(C(F)(F)F)cc3)ccc2O[C@H]1CN(C)Cc1ccccc1` was tested. Which cytotoxicity call did it give?
Answer: active

Question: For `COCC(=O)N(C)C[C@H]1Oc2cc(C#Cc3cccnc3)ccc2S(=O)(=O)N([C@H](C)CO)C[C@@H]1C`, which cytotoxicity call is on record?
Answer: inactive

Question: For `C[C@H]1CN([C@@H](C)CO)C(=O)Cc2cc(NC(=O)Nc3ccc(F)cc3)ccc2O[C@H]1CN(C)Cc1ccc(C(=O)Nc2ccccc2N)cc1`, which cytotoxicity call is on record?
Answer: active

Question: Which cytotoxicity call does the source give for `Cc1ccc(S(=O)(=O)Nc2ccc3c(c2)CC(=O)N([C@H](C)CO)C[C@@H](C)[C@H](CN(C)Cc2ccc(-c4ccccc4)cc2)O3)cc1` here?
Answer: active

Question: How did the cytotoxicity call turn out when `Cc1ccc(C(=O)O)c(=O)[nH]1` was run?
Answer: inactive

Question: `CCNC(=O)[C@@H]1CCCN1C(=O)[C@H](CCCNC(=N)N)NC(=O)[C@H](CC(C)C)NC(=O)[C@@H](CC(C)C)NC(=O)[C@H](Cc1ccc(O)cc1)NC(=O)[C@H](CO)NC(=O)[C@H](Cc1c[nH]c2ccccc12)NC(=O)[C@H](Cc1cnc[nH]1)NC(=O)[C@@H]1CCC(=O)N1` was tested. Which cytotoxicity call did it give?
Answer: inactive

Question: `Cc1ccc(S(=O)(=O)N2C[C@H](O)COC[C@@H]3O[C@H](CC(=O)NCCN4CCCCC4)CC[C@H]32)cc1` was tested. Which cytotoxicity call did it give?
Answer: inactive

Question: How did the cytotoxicity call turn out when `C[C@@H]1CN([C@H](C)CO)C(=O)c2cc(NS(C)(=O)=O)ccc2O[C@@H]1CN(C)Cc1ccc(C(=O)O)cc1` was run?
Answer: inactive

Question: `C[C@@H]1CCCCO[C@H](CN(C)Cc2ccc(C(F)(F)F)cc2)[C@H](C)CN([C@H](C)CO)C(=O)c2cc(NC(=O)Nc3ccccc3)ccc2O1` was tested. Which cytotoxicity call did it give?
Answer: active

Question: `Cc1ccc(S(=O)(=O)Nc2ccc3c(c2)C(=O)N([C@H](C)CO)C[C@H](C)[C@H](CN(C)Cc2ccc(C(F)(F)F)cc2)O3)cc1` was tested. Which cytotoxicity call did it give?
Answer: inactive

Question: `C[C@@H]1CN([C@H](C)CO)C(=O)c2cc(NC(=O)Nc3ccc(F)cc3)ccc2O[C@H]1CN(C)CC1CCCCC1` was tested. Which cytotoxicity call did it give?
Answer: inactive

Question: For `C[C@H]1CN([C@@H](C)CO)C(=O)c2cccc(NC(=O)Nc3ccc4c(c3)OCO4)c2O[C@@H]1CN(C)Cc1ccc(-c2ccccc2)cc1`, which cytotoxicity call is on record?
Answer: inactive

Question: `Cc1noc(C)c1NC(=O)Nc1ccc2c(c1)C(=O)N([C@@H](C)CO)C[C@H](C)[C@H](CN(C)C(=O)Nc1ccc(C(F)(F)F)cc1)O2` was tested. Which cytotoxicity call did it give?
Answer: inactive

Question: `O=C(C[C@H]1CC[C@H]2[C@@H](COC[C@@H](O)CN2S(=O)(=O)c2cccc(Cl)c2)O1)NCCCN1CCOCC1` was tested. Which cytotoxicity call did it give?
Answer: inactive

Question: For `C[C@@H]1CCCCO[C@H](CN(C)CC2CCCCC2)[C@H](C)CN([C@@H](C)CO)C(=O)c2cc(NC(=O)Nc3cccc4ccccc34)ccc2O1`, which cytotoxicity call is on record?
Answer: active

Question: `C[C@@H]1CN([C@@H](C)CO)C(=O)Cc2cc(NS(=O)(=O)c3cn(C)cn3)ccc2O[C@H]1CN(C)C(=O)Nc1ccccc1` was tested. Which cytotoxicity call did it give?
Answer: inactive

Question: How did the cytotoxicity call turn out when `CC(C)NC(=O)N(C)C[C@H]1Oc2ccc(NC(=O)C3CCCCC3)cc2C(=O)N([C@H](C)CO)C[C@@H]1C` was run?
Answer: inactive

Question: Which cytotoxicity call does the source give for `CCSc1cccc2cccnc12` here?
Answer: inactive

Question: How did the cytotoxicity call turn out when `CC(C)C#Cc1cnc2c(c1)C(=O)N([C@@H](C)CO)C[C@H](C)[C@H](CN(C)C(=O)c1ccc3c(c1)OCO3)O2` was run?
Answer: inactive

Question: For `C[C@@H]1CN([C@@H](C)CO)C(=O)c2cccc(NS(=O)(=O)c3ccc(Cl)cc3)c2O[C@@H]1CN(C)C(=O)Nc1ccc(C(F)(F)F)cc1`, which cytotoxicity call is on record?
Answer: active

Question: For `O=C(C[C@@H]1CC[C@@H]2[C@H](COC[C@@H](O)CN2S(=O)(=O)c2ccc(Cl)cc2)O1)NCC1CCCCC1`, which cytotoxicity call is on record?
Answer: inactive

Question: Which cytotoxicity call does the source give for `COC(=O)c1c2oc(c1C(=O)OC)C(=O)N(C)Cc1cn(nn1)C[C@H](Cc1ccccc1)NC(=O)N[C@H](CO)CC2` here?
Answer: inactive

Question: How did the cytotoxicity call turn out when `CC(C)n1c(C=CC(O)CC(O)CC(=O)[O-])c(-c2ccc(F)cc2)c2ccccc21.[Na+]` (stereo not given) was run?
Answer: inactive

Question: For `C[C@H](CO)N1C[C@H](C)[C@H](CN(C)CC2CC2)Oc2c(NS(=O)(=O)c3ccccc3)cccc2C1=O`, which cytotoxicity call is on record?
Answer: inactive

Question: With `COc1ccc(NC(=O)Nc2cccc3c2O[C@@H](CN(C)Cc2ccc(Cl)c(Cl)c2)[C@@H](C)CN([C@H](C)CO)C3=O)cc1` as the molecule, how does the cytotoxicity call read?
Answer: inactive

Question: With `C[C@@H]1CCCCO[C@@H](CN(C)Cc2ccc(Cl)c(Cl)c2)[C@H](C)CN([C@@H](C)CO)C(=O)c2cc(NC(=O)Cc3ccccc3)ccc2O1` as the molecule, how does the cytotoxicity call read?
Answer: inactive

Question: With `Cc1ccc(S(=O)(=O)N[C@H]2CC[C@@H](CC(=O)N3CCC(Cc4ccccc4)CC3)O[C@@H]2CO)cc1` as the molecule, how does the cytotoxicity call read?
Answer: inactive

Question: For `COc1cccc(S(=O)(=O)Nc2ccc3c(c2)[C@@H]2C[C@H](CC(=O)NCc4cccc(F)c4)O[C@@H](CO)[C@@H]2O3)c1`, which cytotoxicity call is on record?
Answer: inactive

Question: How did the cytotoxicity call turn out when `C[C@@H]1CN([C@@H](C)CO)C(=O)c2cc(NS(=O)(=O)c3ccc(F)cc3)ccc2O[C@@H](C)CCCCO[C@@H]1CN(C)S(=O)(=O)c1cn(C)cn1` was run?
Answer: inactive

Question: Which cytotoxicity call does the source give for `C[C@@H]1CN([C@H](C)CO)C(=O)c2cc(NC(=O)NC3CCCCC3)ccc2O[C@H]1CN(C)Cc1ccc(-c2ccccc2)cc1` here?
Answer: inactive

Question: Which cytotoxicity call does the source give for `C[C@H]1CN([C@@H](C)CO)C(=O)Cc2cc(NC(=O)Nc3ccc(C(F)(F)F)cc3)ccc2O[C@H]1CN(C)S(C)(=O)=O` here?
Answer: inactive

Question: With `CC(C)NC(=O)N(C)C[C@H]1Oc2ccc(NC(=O)C3CCCCC3)cc2C(=O)N([C@H](C)CO)C[C@H]1C` as the molecule, how does the cytotoxicity call read?
Answer: inactive

Question: `C[C@@H]1CN([C@H](C)CO)C(=O)c2cc(NC(=O)Nc3ccc(C(F)(F)F)cc3)ccc2O[C@@H]1CN(C)C(=O)Nc1ccccc1` was tested. Which cytotoxicity call did it give?
Answer: inactive

Question: How did the cytotoxicity call turn out when `COc1ccc(NC(=O)Nc2ccc3c(c2)C(=O)N([C@H](C)CO)C[C@H](C)[C@@H](CN(C)Cc2ccc(Oc4ccccc4)cc2)O3)cc1` was run?
Answer: inactive

Question: For `C[C@H]1CN([C@@H](C)CO)C(=O)c2cc(NC(=O)Nc3ccc(C(F)(F)F)cc3)ccc2O[C@@H]1CN(C)Cc1ccc2c(c1)OCO2`, which cytotoxicity call is on record?
Answer: active

Question: `COC[C@@H](C)NC(=O)C1CN(C(C)=O)C1` was tested. Which cytotoxicity call did it give?
Answer: inactive

Question: `C[C@@H]1CCCCO[C@H](CN(C)C(=O)Nc2ccc3c(c2)OCO3)[C@H](C)CN([C@H](C)CO)C(=O)c2cc(NC(=O)c3ccccc3)ccc2O1` was tested. Which cytotoxicity call did it give?
Answer: inactive

Question: How did the cytotoxicity call turn out when `C=CC(=O)N[C@H]1CCCN(CC)C1` was run?
Answer: inactive

Question: `CN(C)CC[C@H](CSc1ccccc1)Nc1ccc(S(=O)(=O)NC(=O)c2ccc(N3CCN(Cc4ccccc4-c4ccc(Cl)cc4)CC3)cc2)cc1[N+](=O)[O-]` was tested. Which cytotoxicity call did it give?
Answer: inactive

Question: How did the cytotoxicity call turn out when `C=CCN1C(=O)[C@@]2(O[C@@H](CCO)[C@H]([Si](C)(C)c3ccc(OC)cc3)[C@H]2C)c2cc(N(C=O)c3ccccc3)ccc21` was run?
Answer: active

Question: For `CC(C)C[C@@H]1NC(=O)[C@@H](C(C)C)NC(=O)[C@@H]2CCCN2C(=O)[C@@H](CC(=O)O)NC(=O)[C@@H](Cc2c[nH]c3ccccc23)NC1=O`, which cytotoxicity call is on record?
Answer: inactive

Question: How did the cytotoxicity call turn out when `CN(C)CCN1CC2(CCN(C(=O)c3cnccn3)CC2)OCC1=O` was run?
Answer: inactive

Question: `C[C@H]1CN([C@@H](C)CO)C(=O)c2cc(NS(=O)(=O)c3cn(C)cn3)ccc2O[C@H]1CN(C)S(C)(=O)=O` was tested. Which cytotoxicity call did it give?
Answer: inactive

Question: With `Cc1ccc(S(=O)(=O)Nc2ccc3c(c2)C(=O)N([C@H](C)CO)C[C@@H](C)[C@H](CN(C)Cc2ccc(C(F)(F)F)cc2)O3)cc1` as the molecule, how does the cytotoxicity call read?
Answer: active

Question: For `C[C@H](CO)N1C[C@H](C)[C@@H](CN(C)Cc2ccc(Cl)c(Cl)c2)Oc2ccc(NC(=O)Nc3ccc(F)cc3)cc2C1=O`, which cytotoxicity call is on record?
Answer: inactive

Question: Which cytotoxicity call does the source give for `COc1ccc(NC(=O)N(C)C[C@H]2OCCCC[C@H](C)Oc3ccc(NC(=O)Nc4ccc(F)cc4)cc3C(=O)N([C@H](C)CO)C[C@@H]2C)cc1` here?
Answer: inactive

Question: Which cytotoxicity call does the source give for `Cc1ccc(S(=O)(=O)N(C)C[C@@H]2Oc3ccc(NS(=O)(=O)c4cccs4)cc3CC(=O)N([C@@H](C)CO)C[C@H]2C)cc1` here?
Answer: inactive

Question: How did the cytotoxicity call turn out when `COC(=O)c1c2oc(c1C(=O)OC)C(=O)N[C@H](Cc1ccccc1)Cn1cc(nn1)[C@@H](Cc1ccccc1)NC(=O)N[C@H](COC(=O)NCCCCCC(=O)NO)CC2` was run?
Answer: inactive
